Source: the supplement of paper PMC10681739

Key:
ETS1 [1] = target: T1, ETS1 (UniProt P14921); experiment: ETS1 binding intensity (PBM fluorescence), ETS1 alone (arbitrary fluorescence units); higher = stronger binding; details: ETS1 concentration 1 nM; RUNX1 concentration 0 nM
T1 sequence: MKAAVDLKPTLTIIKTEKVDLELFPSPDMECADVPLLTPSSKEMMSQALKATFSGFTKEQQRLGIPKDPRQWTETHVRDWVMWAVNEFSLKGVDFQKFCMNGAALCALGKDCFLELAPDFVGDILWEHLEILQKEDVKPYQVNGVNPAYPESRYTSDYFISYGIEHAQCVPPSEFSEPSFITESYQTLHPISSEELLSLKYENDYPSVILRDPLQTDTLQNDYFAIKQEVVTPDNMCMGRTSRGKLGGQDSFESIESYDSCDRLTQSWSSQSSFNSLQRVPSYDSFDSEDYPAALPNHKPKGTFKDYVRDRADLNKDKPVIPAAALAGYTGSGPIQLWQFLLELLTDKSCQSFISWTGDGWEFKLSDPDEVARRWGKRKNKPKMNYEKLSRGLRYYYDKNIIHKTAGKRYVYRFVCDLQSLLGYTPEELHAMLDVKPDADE

RUNX1 [2] = target: RUNX1 (UniProt Q01196); experiment: RUNX1 binding intensity (PBM fluorescence), RUNX1 alone (arbitrary fluorescence units); higher = stronger binding; details: RUNX1 concentration 2 nM; ETS1 concentration 0 nM
RUNX1, sequence (Q01196 whole entry): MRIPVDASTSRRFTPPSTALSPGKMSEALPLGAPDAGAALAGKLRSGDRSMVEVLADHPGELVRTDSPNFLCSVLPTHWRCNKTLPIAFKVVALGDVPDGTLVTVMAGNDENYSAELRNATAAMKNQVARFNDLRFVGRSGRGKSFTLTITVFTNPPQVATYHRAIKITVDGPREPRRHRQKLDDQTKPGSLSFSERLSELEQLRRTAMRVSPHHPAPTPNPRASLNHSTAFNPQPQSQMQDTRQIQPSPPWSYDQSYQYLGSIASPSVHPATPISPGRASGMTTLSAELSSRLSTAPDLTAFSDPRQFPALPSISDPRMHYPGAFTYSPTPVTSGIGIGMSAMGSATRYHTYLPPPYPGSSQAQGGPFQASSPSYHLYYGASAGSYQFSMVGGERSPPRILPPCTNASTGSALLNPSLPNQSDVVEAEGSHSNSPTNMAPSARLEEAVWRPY
Protocol: (§1)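 Cooperative gcPBM on 36-bp genomic probes with neighbouring ETS1 and RUNX1 sites. Recombinant human RUNX1 (2 nM) was incubated alone or with ETS1 (25 nM) and detected with anti-RUNX1 antibody plus Alexa488 secondary. Values are medians over 4 replicate spots; the RUNX1+ETS1 data were normalised to the RUNX1-only data. The probes sit in constant array flanks that are not printed.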

ETS1 [3] = target: T1, ETS1; experiment: ETS1 binding intensity (PBM fluorescence) in presence of RUNX1, normalised to ETS1-only experiment (arbitrary fluorescence units); higher = stronger binding; details: ETS1 concentration 1 nM; RUNX1 concentration 25 nM
RUNX1 [4] = target: RUNX1 (UniProt Q01196); experiment: RUNX1 binding intensity (PBM fluorescence) in presence of ETS1, normalised to RUNX1-only experiment (arbitrary fluorescence units); higher = stronger binding; details: RUNX1 concentration 2 nM; ETS1 concentration 25 nM
Protocol: as §1
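For RUNX1 binding intensity (PBM fluorescence) in presence of ETS1, normalised to RUNX1-only experiment in this document: Full-length recombinant human ETS1 or RUNX1 bound to double-stranded 36-bp genomic probes on microarrays, detected by protein-specific primary antibody and Alexa488 secondary, spot fluorescence as median of four replicate spots.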
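For RUNX1 binding intensity (PBM fluorescence), RUNX1 alone in this document: Full-length recombinant human RUNX1 bound to double-stranded 36-bp genomic probes on a high-density microarray, scored as Alexa488 fluorescence per spot via anti-RUNX1 antibody, median of four replicate spots.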

Sequence | ETS1 binding intensity (ETS1 [1]) | RUNX1 binding intensity (RUNX1 [2]) | ETS1 binding intensity (ETS1 [3]) | RUNX1 binding intensity (RUNX1 [4])
GAGCTAGCCACTTCCTCCCCCACAACTACACCCAGG | 814 | 976 | 914 | 3420
AAATATAGTGCTAAAGGAAGTGGTTTTCATGCAACT | 2380 | 670 | 4140 | 1080
TGCCACCTGCTTCCTGCCTGTGTAGCCACAAGGGAC | 783 | 910 | 960 | 1600
GCGCTACAGGAACTTCCTGCGCGGTTGCTGTCGTTG | 1360 | 702 | 1570 | 1180
GACGGGAGCACCGGAAGCGGTCTTTCCCCGAGCGGA | 12900 | 736 | 12500 | 2370
GTCTTACTTCCTGTCCCCGCCCACCGCGACTGTCTT | 2560 | 1740 | 3520 | 3600
CCTCCCTGAGGGGGAAGTGGTTTTTGAGTCTGAGTC | 579 | 859 | 1190 | 1020
TGCTCAGAAGGGCATCCGGTTGCGGAGAAGGTACAC | 2130 | 653 | 2000 | 1370
GTGCCCCGGACCTACGGATACCACACACAGACAGGC | 470 | 928 | 460 | 869
TCCCGGCGTTCTTCCGCTGGCTCAGCCGCAAGTACC | 573 | 818 | 822 | 1170
TCTGCCGCCAGCCCATCCGCGACCGCATCCAGATCT | 346 | 1250 | 653 | 1210
AGGCCGTGCAGGAAATGAGACCCACAGCCACGTCAC | 1800 | 789 | 2180 | 977
CAGGCAGGATGTTGACTCAGCTGCCAAGTGGTTTTG | 1340 | 719 | 1760 | 1020
CGGGACTTCCTGTCTTCCCTGTTGCGGAGCTCTGAA | 1720 | 780 | 1830 | 2000
CCCACAGGAAATCCCCTGGTCTGTGGCGCCTCTGAT | 881 | 766 | 823 | 1110
GACCTGGGCAGGAAGAGCGGCATGTGGGGCCCCCTG | 875 | 714 | 795 | 874
GTGTGAAGGAAGTGTGAGATCAAACCACAGCTGGGT | 457 | 874 | 901 | 947
TCCCCCACTTCCTGGCAGCAGCAGTGTGGTGAGGAG | 845 | 879 | 996 | 2160
TAAGAGATTTCCTGTAAAGGTAACCACCAGCAAAGA | 522 | 721 | 714 | 1230
AACTTAGCTTCCGGGAAGAAGGCGAGCGGTGGGAGG | 780 | 735 | 724 | 1400
